Our source for the inhibition values is ChEMBL document CHEMBL1961873, “Compounds: GSK PKIS; Assays: Nanosyn kinase panel” (2012).

The target of assay [1] is T1, Serine/threonine-protein kinase D2 (Homo sapiens) (UniProt Q9BZL6).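 Note: mean value of PRKD2 inhibition, from the GSK PKIS screening panel.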
T1 sequence (whole entry): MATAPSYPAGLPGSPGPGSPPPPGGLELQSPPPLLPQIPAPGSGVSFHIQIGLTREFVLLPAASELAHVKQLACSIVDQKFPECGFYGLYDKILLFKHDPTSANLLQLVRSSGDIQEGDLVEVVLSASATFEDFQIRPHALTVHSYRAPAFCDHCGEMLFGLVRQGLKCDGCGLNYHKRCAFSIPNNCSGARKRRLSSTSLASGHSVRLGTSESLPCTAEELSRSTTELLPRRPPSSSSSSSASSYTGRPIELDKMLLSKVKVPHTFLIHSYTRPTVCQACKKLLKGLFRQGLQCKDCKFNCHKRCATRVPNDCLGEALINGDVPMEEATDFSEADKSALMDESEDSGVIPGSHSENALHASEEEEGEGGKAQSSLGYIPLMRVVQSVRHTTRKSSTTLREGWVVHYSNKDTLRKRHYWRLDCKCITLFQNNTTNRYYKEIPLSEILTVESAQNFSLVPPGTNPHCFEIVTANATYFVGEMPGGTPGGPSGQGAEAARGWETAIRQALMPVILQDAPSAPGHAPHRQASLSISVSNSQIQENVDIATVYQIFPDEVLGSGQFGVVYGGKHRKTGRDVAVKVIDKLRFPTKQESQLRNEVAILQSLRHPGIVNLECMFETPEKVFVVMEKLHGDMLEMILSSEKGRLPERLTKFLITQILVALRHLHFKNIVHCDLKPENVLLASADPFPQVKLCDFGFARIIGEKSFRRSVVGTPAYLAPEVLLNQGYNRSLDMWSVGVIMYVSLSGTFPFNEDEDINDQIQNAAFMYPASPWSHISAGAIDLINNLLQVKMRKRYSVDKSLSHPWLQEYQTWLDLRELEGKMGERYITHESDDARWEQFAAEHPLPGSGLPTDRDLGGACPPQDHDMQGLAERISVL
The following applies: at 1 µM.

Assay [2] concerns the target T2, Serine/threonine-protein kinase D3 (Homo sapiens) (UniProt O94806).
T2 sequence (whole entry): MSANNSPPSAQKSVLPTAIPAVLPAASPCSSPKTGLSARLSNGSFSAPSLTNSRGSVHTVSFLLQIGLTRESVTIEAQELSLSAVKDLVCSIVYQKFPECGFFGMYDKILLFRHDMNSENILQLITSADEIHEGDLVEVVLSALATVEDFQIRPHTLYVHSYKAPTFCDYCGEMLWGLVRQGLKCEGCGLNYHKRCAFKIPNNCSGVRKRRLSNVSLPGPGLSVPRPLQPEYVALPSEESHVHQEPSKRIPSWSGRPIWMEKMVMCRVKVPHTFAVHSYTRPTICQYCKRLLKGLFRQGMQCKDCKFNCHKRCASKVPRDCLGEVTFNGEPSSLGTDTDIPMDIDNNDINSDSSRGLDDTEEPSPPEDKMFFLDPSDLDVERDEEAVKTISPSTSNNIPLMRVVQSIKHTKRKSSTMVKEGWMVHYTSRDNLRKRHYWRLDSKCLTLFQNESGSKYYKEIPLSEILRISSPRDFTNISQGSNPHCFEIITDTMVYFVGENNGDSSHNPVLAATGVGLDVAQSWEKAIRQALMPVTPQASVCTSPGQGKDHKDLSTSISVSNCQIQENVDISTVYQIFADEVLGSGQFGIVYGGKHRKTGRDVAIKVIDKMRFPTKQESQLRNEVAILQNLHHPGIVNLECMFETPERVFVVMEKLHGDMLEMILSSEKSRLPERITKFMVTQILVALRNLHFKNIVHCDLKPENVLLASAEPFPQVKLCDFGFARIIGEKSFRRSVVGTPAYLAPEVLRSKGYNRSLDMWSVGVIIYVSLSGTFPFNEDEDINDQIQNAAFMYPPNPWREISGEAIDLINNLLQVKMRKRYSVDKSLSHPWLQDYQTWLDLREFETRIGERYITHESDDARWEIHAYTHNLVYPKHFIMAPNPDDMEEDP
Particulars: at 0.1 µM.

The target in assay [3] is T2, Serine/threonine-protein kinase D3 (Homo sapiens). The following applies: at 1 µM.
For assay [4], the target named is T3, cGMP-dependent protein kinase 1 (Homo sapiens) (UniProt Q13976).
T3 sequence (whole entry): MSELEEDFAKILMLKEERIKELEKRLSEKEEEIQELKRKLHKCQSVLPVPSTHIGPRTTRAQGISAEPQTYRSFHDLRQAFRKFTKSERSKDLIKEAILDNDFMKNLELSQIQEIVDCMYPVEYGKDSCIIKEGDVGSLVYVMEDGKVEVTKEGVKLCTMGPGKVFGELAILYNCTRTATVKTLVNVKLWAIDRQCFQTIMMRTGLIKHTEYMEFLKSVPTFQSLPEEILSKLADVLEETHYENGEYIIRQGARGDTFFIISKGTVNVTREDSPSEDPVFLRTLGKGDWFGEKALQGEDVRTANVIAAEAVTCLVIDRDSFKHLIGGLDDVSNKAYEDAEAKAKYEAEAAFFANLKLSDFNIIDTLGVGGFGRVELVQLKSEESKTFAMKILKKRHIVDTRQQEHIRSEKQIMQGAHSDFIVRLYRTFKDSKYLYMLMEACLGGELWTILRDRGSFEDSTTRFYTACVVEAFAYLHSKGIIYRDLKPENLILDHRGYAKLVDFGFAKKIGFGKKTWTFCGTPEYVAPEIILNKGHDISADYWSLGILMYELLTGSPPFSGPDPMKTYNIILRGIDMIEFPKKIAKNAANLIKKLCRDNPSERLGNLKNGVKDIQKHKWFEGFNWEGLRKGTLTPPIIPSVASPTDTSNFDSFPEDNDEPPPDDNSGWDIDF
The following applies: at 0.1 µM.

Assay [5] has as its target T3, cGMP-dependent protein kinase 1 (Homo sapiens). The following applies: at 1 µM.
Assay [6] deals with T4, cGMP-dependent protein kinase 2 (Homo sapiens) (UniProt Q13237).
T4 sequence (whole entry): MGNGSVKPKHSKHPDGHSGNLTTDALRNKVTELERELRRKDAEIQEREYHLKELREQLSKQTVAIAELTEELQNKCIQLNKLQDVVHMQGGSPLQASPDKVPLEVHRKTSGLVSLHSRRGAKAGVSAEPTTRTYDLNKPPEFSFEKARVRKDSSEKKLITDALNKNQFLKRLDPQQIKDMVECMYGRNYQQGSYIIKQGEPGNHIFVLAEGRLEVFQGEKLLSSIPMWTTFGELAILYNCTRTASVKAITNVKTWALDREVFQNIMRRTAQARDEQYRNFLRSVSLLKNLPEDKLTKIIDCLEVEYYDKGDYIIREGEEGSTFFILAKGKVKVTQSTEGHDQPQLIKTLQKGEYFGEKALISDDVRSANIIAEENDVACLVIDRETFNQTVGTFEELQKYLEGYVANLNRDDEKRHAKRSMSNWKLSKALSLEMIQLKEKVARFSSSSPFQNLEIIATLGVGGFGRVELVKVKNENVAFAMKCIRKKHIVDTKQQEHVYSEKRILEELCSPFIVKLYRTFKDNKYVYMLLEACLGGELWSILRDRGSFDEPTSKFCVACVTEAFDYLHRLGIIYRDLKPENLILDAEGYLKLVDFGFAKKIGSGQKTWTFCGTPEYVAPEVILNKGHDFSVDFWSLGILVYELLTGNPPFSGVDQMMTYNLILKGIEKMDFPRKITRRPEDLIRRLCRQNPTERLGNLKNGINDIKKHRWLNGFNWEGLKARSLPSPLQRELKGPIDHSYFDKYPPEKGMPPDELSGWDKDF
The following applies: at 0.1 µM.

Assay [7] concerns the target T4, cGMP-dependent protein kinase 2 (Homo sapiens). Particulars: at 1 µM.
Assay [8] deals with T5, cAMP-dependent protein kinase catalytic subunit PRKX (Homo sapiens) (UniProt P51817).
T5 sequence (whole entry): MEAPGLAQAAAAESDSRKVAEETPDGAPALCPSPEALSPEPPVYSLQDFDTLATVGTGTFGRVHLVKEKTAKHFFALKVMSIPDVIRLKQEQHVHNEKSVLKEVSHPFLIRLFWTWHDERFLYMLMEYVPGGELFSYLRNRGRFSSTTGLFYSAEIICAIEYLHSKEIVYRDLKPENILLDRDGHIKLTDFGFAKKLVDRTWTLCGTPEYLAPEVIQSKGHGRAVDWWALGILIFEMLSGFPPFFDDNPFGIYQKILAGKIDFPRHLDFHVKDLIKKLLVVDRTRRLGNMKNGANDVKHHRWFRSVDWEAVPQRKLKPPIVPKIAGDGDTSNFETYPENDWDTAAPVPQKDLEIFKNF
Particulars: at 0.1 µM.

The target in assay [9] is T5, cAMP-dependent protein kinase catalytic subunit PRKX (Homo sapiens). Particulars: at 1 µM.
Assay [10] deals with Rho-associated protein kinase 1 (Homo sapiens) (UniProt Q13464). Particulars: at 0.1 µM.
Rho-associated protein kinase 1 (Homo sapiens), sequence (Q13464 2-1354 limits assumed): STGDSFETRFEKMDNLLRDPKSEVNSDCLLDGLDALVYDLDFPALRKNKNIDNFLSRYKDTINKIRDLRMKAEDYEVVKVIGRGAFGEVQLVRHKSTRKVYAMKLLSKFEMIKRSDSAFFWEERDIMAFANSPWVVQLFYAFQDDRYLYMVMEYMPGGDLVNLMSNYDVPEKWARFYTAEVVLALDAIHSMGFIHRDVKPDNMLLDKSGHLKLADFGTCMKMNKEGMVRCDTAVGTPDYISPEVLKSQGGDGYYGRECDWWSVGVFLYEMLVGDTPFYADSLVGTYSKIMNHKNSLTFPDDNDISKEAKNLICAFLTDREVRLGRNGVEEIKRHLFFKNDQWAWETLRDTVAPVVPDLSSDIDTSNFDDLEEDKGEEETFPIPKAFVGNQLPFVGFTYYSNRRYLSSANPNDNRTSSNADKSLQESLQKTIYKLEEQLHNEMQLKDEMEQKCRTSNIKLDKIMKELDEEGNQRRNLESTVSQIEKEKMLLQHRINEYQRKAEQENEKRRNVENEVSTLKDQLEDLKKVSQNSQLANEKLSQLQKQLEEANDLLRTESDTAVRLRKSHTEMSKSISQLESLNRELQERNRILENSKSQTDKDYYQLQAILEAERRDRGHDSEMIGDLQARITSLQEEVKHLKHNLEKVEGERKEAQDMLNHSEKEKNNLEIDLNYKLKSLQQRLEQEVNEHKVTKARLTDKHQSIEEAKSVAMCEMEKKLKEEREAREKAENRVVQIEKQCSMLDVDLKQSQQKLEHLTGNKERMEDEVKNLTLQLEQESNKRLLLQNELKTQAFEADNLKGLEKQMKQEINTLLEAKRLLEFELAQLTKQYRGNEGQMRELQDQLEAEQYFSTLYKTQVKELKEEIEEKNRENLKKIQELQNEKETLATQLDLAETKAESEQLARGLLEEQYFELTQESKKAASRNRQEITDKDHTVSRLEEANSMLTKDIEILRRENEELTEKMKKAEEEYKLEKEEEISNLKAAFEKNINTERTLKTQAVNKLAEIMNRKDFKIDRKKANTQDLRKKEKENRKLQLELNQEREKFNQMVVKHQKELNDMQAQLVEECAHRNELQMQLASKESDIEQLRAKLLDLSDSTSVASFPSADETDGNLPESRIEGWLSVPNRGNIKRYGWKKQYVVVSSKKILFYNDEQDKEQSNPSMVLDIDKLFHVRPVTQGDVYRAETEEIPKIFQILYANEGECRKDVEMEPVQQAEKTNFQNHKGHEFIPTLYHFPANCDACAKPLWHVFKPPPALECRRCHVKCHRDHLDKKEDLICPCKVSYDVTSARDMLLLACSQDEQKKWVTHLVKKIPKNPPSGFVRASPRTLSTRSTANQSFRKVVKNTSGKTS
Assay [11] has the same target. Particulars: at 1 µM.
The target in assay [12] is Rho-associated protein kinase 2 (Homo sapiens) (UniProt O75116). The following applies: at 0.1 µM.
Rho-associated protein kinase 2 (Homo sapiens), sequence (O75116 whole entry, looked up): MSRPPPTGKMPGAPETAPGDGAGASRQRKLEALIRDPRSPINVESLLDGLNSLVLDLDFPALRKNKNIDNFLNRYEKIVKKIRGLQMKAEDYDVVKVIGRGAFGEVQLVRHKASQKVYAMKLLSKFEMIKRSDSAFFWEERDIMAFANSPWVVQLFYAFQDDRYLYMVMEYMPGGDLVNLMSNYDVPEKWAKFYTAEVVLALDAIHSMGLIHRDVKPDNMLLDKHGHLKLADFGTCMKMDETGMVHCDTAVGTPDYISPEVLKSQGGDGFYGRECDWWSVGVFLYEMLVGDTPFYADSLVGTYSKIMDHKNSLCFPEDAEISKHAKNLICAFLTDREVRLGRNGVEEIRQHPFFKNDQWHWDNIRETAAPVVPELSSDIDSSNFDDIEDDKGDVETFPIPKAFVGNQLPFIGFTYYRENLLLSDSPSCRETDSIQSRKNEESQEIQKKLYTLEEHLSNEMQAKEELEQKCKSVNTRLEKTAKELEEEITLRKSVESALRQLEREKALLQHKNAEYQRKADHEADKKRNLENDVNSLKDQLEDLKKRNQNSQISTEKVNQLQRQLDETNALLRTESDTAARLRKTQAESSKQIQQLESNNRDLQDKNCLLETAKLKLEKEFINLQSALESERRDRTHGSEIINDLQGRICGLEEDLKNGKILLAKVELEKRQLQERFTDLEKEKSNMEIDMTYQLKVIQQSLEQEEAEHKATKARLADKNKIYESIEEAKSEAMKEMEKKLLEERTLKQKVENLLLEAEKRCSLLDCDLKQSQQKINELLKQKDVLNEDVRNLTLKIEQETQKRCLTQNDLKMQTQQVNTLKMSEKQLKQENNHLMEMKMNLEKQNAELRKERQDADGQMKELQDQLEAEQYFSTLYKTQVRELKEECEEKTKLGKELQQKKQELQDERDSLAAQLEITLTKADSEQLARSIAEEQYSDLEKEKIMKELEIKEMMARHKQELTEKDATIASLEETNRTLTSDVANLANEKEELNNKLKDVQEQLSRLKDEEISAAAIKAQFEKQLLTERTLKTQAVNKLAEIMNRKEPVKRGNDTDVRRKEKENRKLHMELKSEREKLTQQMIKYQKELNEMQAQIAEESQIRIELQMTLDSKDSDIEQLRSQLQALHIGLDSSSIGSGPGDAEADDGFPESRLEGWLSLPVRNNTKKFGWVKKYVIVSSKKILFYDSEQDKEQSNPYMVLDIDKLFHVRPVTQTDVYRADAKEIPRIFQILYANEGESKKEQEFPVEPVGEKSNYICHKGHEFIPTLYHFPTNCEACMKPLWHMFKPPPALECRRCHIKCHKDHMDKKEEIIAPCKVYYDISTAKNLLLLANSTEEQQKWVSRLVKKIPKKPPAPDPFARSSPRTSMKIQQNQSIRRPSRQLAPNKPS
Assay [13] has the same target. The following applies: at 1 µM.
Assay [14] has as its target Ribosomal protein S6 kinase alpha-1 (Homo sapiens) (UniProt Q15418). Particulars: at 0.1 µM.
Assay [15] has the same target. The following applies: at 1 µM.
Assay [16] deals with Ribosomal protein S6 kinase alpha-3 (Homo sapiens) (UniProt P51812). The following applies: at 0.1 µM.
Assay [17] has the same target. The following applies: at 1 µM.
Assay [18] has as its target Ribosomal protein S6 kinase alpha-2 (Homo sapiens) (UniProt Q15349). The following applies: at 0.1 µM.
The target is the same in assay [19]. Particulars: at 1 µM.
The target of assay [20] is Ribosomal protein S6 kinase alpha-6 (Homo sapiens) (UniProt Q9UK32). The following applies: at 0.1 µM.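 Note: reported value is the mean inhibition of RSK4, from the GSK PKIS kinase inhibitor screen.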
Ribosomal protein S6 kinase alpha-6 (Homo sapiens), sequence (Q9UK32 whole entry): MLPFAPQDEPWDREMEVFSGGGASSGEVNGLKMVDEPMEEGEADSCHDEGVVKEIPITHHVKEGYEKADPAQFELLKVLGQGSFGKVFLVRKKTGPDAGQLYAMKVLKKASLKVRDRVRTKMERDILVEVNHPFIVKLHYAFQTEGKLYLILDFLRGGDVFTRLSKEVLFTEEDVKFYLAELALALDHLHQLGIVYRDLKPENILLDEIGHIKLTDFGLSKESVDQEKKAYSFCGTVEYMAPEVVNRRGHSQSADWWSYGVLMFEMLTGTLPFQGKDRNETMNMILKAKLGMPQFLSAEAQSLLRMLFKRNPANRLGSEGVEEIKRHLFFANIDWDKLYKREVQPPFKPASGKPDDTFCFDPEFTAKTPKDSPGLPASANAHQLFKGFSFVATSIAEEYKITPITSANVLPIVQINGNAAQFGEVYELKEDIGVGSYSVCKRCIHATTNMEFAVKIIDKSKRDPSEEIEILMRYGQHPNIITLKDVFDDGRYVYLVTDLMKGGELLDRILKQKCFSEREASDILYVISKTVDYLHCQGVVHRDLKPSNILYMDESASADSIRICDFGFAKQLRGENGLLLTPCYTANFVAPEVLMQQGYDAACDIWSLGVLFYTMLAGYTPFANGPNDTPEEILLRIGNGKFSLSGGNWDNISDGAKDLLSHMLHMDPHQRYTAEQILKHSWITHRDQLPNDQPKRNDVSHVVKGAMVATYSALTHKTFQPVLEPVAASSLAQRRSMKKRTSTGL

Ribosomal protein S6 kinase alpha-1 (Homo sapiens), sequence (Q15418 whole entry): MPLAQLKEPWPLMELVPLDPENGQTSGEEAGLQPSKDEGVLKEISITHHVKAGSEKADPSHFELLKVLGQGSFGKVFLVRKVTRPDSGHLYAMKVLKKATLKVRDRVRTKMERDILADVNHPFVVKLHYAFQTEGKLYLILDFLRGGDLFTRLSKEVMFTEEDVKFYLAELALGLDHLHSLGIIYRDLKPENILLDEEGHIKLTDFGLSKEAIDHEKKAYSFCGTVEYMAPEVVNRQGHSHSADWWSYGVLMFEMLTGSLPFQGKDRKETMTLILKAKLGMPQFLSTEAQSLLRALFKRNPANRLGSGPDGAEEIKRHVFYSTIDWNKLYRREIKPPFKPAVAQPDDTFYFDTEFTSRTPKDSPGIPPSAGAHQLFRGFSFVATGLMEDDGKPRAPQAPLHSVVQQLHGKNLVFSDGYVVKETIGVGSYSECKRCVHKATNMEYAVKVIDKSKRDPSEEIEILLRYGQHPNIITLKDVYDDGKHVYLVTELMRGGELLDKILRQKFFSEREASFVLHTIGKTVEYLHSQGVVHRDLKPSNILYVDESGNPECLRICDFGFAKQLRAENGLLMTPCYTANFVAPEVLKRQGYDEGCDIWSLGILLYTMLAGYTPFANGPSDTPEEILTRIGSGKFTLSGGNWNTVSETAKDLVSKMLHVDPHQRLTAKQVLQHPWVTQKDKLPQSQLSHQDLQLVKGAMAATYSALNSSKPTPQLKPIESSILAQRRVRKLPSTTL
Ribosomal protein S6 kinase alpha-2 (Homo sapiens), sequence (Q15349 whole entry): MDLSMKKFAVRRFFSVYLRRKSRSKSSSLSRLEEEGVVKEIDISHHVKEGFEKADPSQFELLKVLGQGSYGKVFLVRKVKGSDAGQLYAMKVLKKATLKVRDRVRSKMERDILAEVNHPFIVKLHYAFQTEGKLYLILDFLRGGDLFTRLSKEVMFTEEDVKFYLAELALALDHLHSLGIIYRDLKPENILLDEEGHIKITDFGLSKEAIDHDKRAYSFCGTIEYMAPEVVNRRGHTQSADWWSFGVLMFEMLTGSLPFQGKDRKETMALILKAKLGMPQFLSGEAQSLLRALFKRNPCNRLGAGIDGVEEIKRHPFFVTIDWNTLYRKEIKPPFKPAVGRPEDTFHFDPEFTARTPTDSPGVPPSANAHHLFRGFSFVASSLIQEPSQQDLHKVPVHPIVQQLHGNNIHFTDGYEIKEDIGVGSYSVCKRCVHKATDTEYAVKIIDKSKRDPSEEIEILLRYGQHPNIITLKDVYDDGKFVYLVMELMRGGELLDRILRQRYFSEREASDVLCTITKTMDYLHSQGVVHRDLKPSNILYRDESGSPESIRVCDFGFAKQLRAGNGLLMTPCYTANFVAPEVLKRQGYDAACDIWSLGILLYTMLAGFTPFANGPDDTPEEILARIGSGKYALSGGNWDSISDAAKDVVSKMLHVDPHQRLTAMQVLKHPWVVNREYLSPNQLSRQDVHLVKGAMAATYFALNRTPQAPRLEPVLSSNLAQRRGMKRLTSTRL

`CCS(=O)(=O)c1ccc(OC)c(Nc2ncc(-c3cccc(F)c3)o2)c1`: the inhibition (commonly the relative decrease from the control value, in per cent) in assay [1] stood at 3.8%; in [2] it was 4.67%; in [3], 4.73%; in assay [4] it was 4.88%; in [5], 8.02%; in assay [6], 3.78%. The inhibition in assay [7] was found to be 6.47%; in [8], 3.37%; in assay [9], 2.6%; in assay [10], 2.49%; in assay [11], 2.95%; in assay [12], 3.63%. Further, the inhibition in [13] came out at 3.95%; in assay [14], 2.84%; in assay [15] it was 6.08%; in assay [16] it was 1.12%; in assay [17] it was 13.6%; in [18] it was 4.07%. The inhibition came out at 5.22% in assay [19] and 2.2% in assay [20].
In the case of `O=C(Nc1n[nH]c2nnc(-c3cccnc3)cc12)C1CC1`, the inhibition in [1] was 0.68%; in [2] it was -0.7%; in assay [3] it was 0.02%; in assay [4] it was -0.91%; in assay [5] it was 0.14%; in assay [6], 1.31%. In addition, the inhibition in assay [7] was 7.32%; in assay [8], -0.34%; in [9], -0.33%; in assay [10] it was -0.21%; in assay [11], 1.3%; in assay [12], 0.06%. The inhibition was 0.61% in assay [13]; 0.83% in assay [14]; 0.39% in [15]; 0.41% in assay [16]; 0.86% in [17]; 0.73% in assay [18]. Besides, the inhibition in [19] stood at 1.89%; in assay [20], 0.32%.
On to `NS(=O)(=O)c1cccc(N/C=C2\C(=O)Nc3ccccc32)c1`, for which the inhibition in assay [1] was 11%; in [2] it was 5%; in [3] it was 9.04%; in [4], 3.34%; in assay [5], 4.68%; in assay [6] it was 1.91%. Further, the inhibition in assay [7] is 7.34%; in [8], 1.79%; in [9], 2.25%; in [10], 1.58%; in assay [11], 3.96%; in assay [12], 2.91%. Also, the inhibition in [13] worked out at 5.46%; in assay [14], 3.72%; in [15], 17.6%; in assay [16], 2.42%; in [17], 15.2%; in assay [18] it was 5.57%. The inhibition in assay [19] is 26.2%; in [20] it was 4.77%.
Consider `c1cnn2ncc(-c3ccnc(NCCCN4CCOCC4)n3)c2c1`, for which the inhibition in assay [1] was 5.4%; in assay [2], 3.94%; in assay [3], 5%; in [4], 3.07%; in assay [5], 8.93%; in [6], 3.44%. Besides, the inhibition in assay [7] amounted to 4.91%; in assay [8], 1.06%; in assay [9] it was 3.97%; in assay [10], 2.01%; in assay [11], 4.7%; in assay [12], 4.49%. Further, the inhibition in assay [13] was found to be 4.16%; in [14], 1.74%; in [15] it was 4.45%; in assay [16], 0.98%; in assay [17], 2.86%; in assay [18], 1.93%. Moreover, the values for the inhibition in assay [19] and in assay [20] were 3.97% and -0.14%, respectively.
Consider `FC(F)(F)CNc1nccc(-c2cnn3ncccc23)n1`, for which the inhibition in assay [1] turned out to be 2.13%; in [2], 2.29%; in assay [3] it was 3.81%; in [4], 1.02%; in assay [5], 1.12%; in assay [6], 2.48%. The inhibition in assay [7] is 2.8%; in assay [8], 1.1%; in assay [9], 0.78%; in assay [10], -0.46%; in assay [11], -0.11%; in [12], 1.53%. Further, the inhibition in [13] was 0.94%; in assay [14] it was -0.21%; in [15] it was 1.24%; in assay [16] it was 1.65%; in assay [17] it was 2.69%; in [18], 0.89%. Also, the values for the inhibition in assay [19] and in [20] were 1.84% and 0.72%, respectively.
